Laboratory results published in PubChem BioAssay AID2732 (Emory University Molecular Libraries Screening Center, 2010).
Screen size: about 220,000 compounds; about 8,200 (3.7%) were called active. This excerpt belongs to a sample that is enriched for actives. Values without a mark were called inactive.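 The calls were made as follows: active = compounds that reduced the stress-induced luciferase reporter signal by more than about 70% of percent inhibition (limit read from the data); inactive = the rest.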

Experiment: blockers of ER-stress CHOP reporter expression – cell-based, unfolded protein response, luciferase reporter, primary screen (AID 2732);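 also: 0% = tunicamycin plus vehicle and 100% = wells without tunicamycin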
Conditions: CHO-K1 CHOP-promoter luciferase, tunicamycin-induced, 15-18 h; at 10 µM; hits give high values

SMILES | inhibition
COc1ccccc1Nc1nc(N)nc(CSC(=S)N2CCOCC2)n1 | 9%
O=C(/C=C/c1ccccc1)N/C(=C/c1ccccc1)C(=O)Nc1ccccc1O | -0.94%
O=C(CCS(=O)(=O)c1ccccc1Cl)Nc1ccc(S(=O)(=O)Nc2ncccn2)cc1 | 3.66%
Cc1c(C(=O)Nc2cccc(Cl)c2)cn2c(nc3ccccc32)c1C#N | 104% (active)
COc1ccc(CCNC(=O)CSc2nc(C)nc3c2oc2ccccc23)cc1OC | 5.77%
COc1cc(OC)nc(S(C)(=O)=O)n1 | -18.2%
CCOC(=O)C1=C(c2ccccc2)NC(=S)NC1c1ccc(Cl)cc1 (stereo not drawn) | 18%
Cc1c(C#N)c(NC(=O)c2ccccc2)n(Cc2ccccc2)c1C | -4.55%
COC(=O)N(NC(=O)C(O)(C(C)C)C(C)C)c1ccccc1 | 16%
CCCCSc1nnc2c(n1)OC=Nc1ccccc1-2 | -26.6%
CCOC(=O)c1sc2nc(SC)nc(-c3ccccc3)c2c1N | -31.5%
Oc1ccc(/C=N/Nc2nc(-c3ccccc3F)nc3ccccc23)c(O)c1 | 57.6%
COc1ccc(-c2cc(C(F)(F)F)nc(S(C)(=O)=O)n2)cc1OC | 109% (active)
O=C(NCCCn1ccnc1)C(=O)NCC1OCCN1S(=O)(=O)c1cc(F)ccc1F (stereo not drawn) | 19.4%
CC(=O)c1ccc(NC(=O)Nc2ccc([N+](=O)[O-])cc2C)cc1 | 51.8%
C=CCn1c(C)cc(C2=NNC(=NCC)SC2)c1C | 105% (active)
CCc1ccc(NC(=O)CS(=O)CC(=O)NCCCc2ccccc2)cc1 (stereo not drawn) | 75.9% (active)
Cc1cc(C)nc(SCc2cn3c(C)cc(C)nc3n2)n1 | 19.4%
O=c1c(Cl)c(NCc2ccc(F)cc2Cl)cnn1C12CC3CC(CC(C3)C1)C2 | 78.6% (active)
Cc1ccc(S(=O)(=O)N2CCN(S(=O)(=O)N3CCOCC3)CC2)cc1 | -15%
Cc1ccc(C(=O)N(CN2CCCC2=O)c2ccc(F)cc2)cc1 | -13.1%
CCNC(=O)CCc1nc(-c2ccc(C(C)(C)C)cc2)no1 | 91% (active)
Cc1ccc(F)cc1NC(=O)N1CCCN(c2ccc(C(F)(F)F)cn2)CC1 | 1.83%
S=c1nc2ccccc2c2nc(-c3cccnc3)[nH]n12 | -22.9%
Cc1cc(C(=O)Nc2c(C)nn(Cc3ccccc3)c2C)on1 | 11.6%

SMILES | inhibition
CCN(CC)CCCN=Cc1c(O)n(-c2ccc(C)cc2)c(=O)c2ccccc12 | 6.14%
CCn1c(SCC(=O)N/N=C/c2ccccc2OCC(=O)O)nnc1-c1ccc(C(C)(C)C)cc1 | 4.75%
COc1ccc(C(=O)CN2C(=O)NC(C)(c3ccc(C)cc3)C2=O)cc1OC (stereo not drawn) | 15.7%
Fc1c(F)c(C(F)(F)F)c(F)c(F)c1N1CCN(c2ccc3nnc(C(F)(F)F)n3n2)CC1 | 72.7% (active)
COc1ccc(C(=O)Nc2ncc3c(n2)-c2ccccc2CC3)cc1 | -1.8%
Clc1ccc(-c2cc(-c3ccccn3)on2)c(Cl)c1 | 63.3%
COc1ccc(-c2oc3ncn(Cc4ccco4)c(=N)c3c2-c2ccc(OC)cc2)cc1 | -30.9%
CCOC(=O)N1CCN(C(=O)c2ccc(S(=O)(=O)c3ccc(C)cc3)c(NC(C)=O)c2)CC1 | 33.2%
O=C(NC(=O)c1cc(OCC(F)(F)F)ccc1OCC(F)(F)F)Nc1ccccc1 | 6.78%
Cc1ccc(NC(=O)Nc2cc(-c3ccccc3)nn2C)cc1Cl | 7.85%
CC(C)(C)c1ccc(CCC2OCC(CN3CCOCC3)O2)cc1 (stereo not drawn) | 3.73%
CCCCCCc1cc2cc(-c3nnc(-c4ccccc4)o3)c(=O)oc2cc1O | 95.9% (active)
CCCCNC(=O)CCn1c(=O)c2ccccc2n(Cc2cc(C)ccc2C)c1=O | 86.5% (active)
COc1ccc2c(c1)C(C)=CC(C)(C)N2C(=O)Nc1ccccc1 | 7.45%
Cc1ccc(-c2c[n+](CC(=O)Nc3ccccc3)c3n2CCC3)cc1 | 16.6%
CSc1nc(C)nc(C2CC2)c1C#N | 15.9%
COC(=O)c1ccc(Oc2nc(NC(C)C)nc(SC)n2)cc1 | 20.5%
C=CCn1c(SCc2nnc(-c3ccccc3)o2)nnc1C(O)c1ccccc1 (stereo not drawn) | 14%
Brc1ccc2ncnc(NCc3cccnc3)c2c1 | 50.9%
CC(C)S(=O)(=O)c1csc(NC(=O)Nc2ccc(Cl)cc2)c1Cl | -24.8%
CCC(C)c1ccc(O)c(/C=N/O)c1 (stereo not drawn) | 71.8% (active)
CC(=O)c1nnn(-c2ccc(Cl)cc2C#N)c1C | 13.8%
O=C(COC(=O)CCc1nc2ccccc2c(=O)[nH]1)Nc1ccc(N2CCOCC2)cc1 | 12.7%
S=c1[nH]nc(-c2ccncc2)n1/N=C/c1ccccc1Cl | 9.19%
COC(=O)[C@H](Cc1ccccc1)NC(=O)Nc1ccc(OC)cc1 | 4.48%

SMILES | inhibition
O=C(Nc1ccc(F)cc1F)N1CCCN(CCOc2ccccc2)CC1 | -11%
Cc1cc(N2CCOCC2)nc2ccc(NC(=S)N3CCN(Cc4ccccc4)CC3)cc12 | 80.6% (active)
O=C1NC(=Nc2ccc(Cl)cc2)SC1Cc1cccc(Cl)c1Cl (stereo not drawn) | 94.3% (active)
O=C(COc1ccccc1)NCCc1nc2ccccc2[nH]1 | -0.39%
CCn1c(SCc2ccc(C)cc2)nnc1-c1nn(-c2ccccc2)ccc1=O | 28.9%
O=c1cc(N2CCCCC2)c(-c2ccccc2)nn1Cc1cccc(F)c1 | 74.7% (active)
CC(Nc1nc(N2CCOCC2)nc2ccccc12)c1ccccc1 (stereo not drawn) | 16.9%
O=c1cc(N2CCN(Cc3ccccc3)CC2)c(-c2ccccc2)n[nH]1 | 26.9%
O=[N+]([O-])c1ccc(NCCCN2CCOCC2)c(Cl)c1 | 13%
CC(NC(=S)NNS(=O)(=O)c1ccc(C(C)(C)C)cc1)c1ccccc1 (stereo not drawn) | 51.7%
Clc1ccc(C[n+]2cc(-c3ccc(Cl)cc3)n3c2CCC3)cc1 | -2.43%
CCOC(=O)Cn1c(N)c(C(=O)OC)sc1=S | 25.2%
CC(C)n1c(=S)[nH]c2cc(C(F)(F)F)ccc21 | 22.9%
COCCN(CCOC)S(=O)(=O)c1ccc(/C(O)=C(\C#N)c2nc3ccccc3[nH]2)cc1 | 1.37%
COc1cc(C(=O)N[C@@H](C)C(=O)NCc2ccco2)cc(OC)c1OC | 0.36%
CCOC(=O)c1c(NC(=O)CSc2nnc(Cc3csc(N)n3)n2C)sc(C)c1C | 4.17%
NC(=O)C1(N2CCCCC2)CCN(C(=O)c2ccc(C#Cc3ccccc3)o2)CC1 | 78.8% (active)
O=S(=O)(c1ccc2c(c1)OCCO2)N1CCc2ccccc21 | 32.4%
Cc1nc(C(=O)NCc2ccccc2)sc1C1(C)CC(c2cccnc2)=NO1 (stereo not drawn) | 22.9%
COc1ccccc1/C=C/C=N/NC(=O)CN1CCN(Cc2ccccc2)CC1 | 24.4%
COc1ccccc1P(=O)(c1ccccc1)c1ccccc1NC(C)=O (stereo not drawn) | 10.1%
CCOc1[nH]n(-c2ccc(Cl)cc2)c(=O)c1C=Nc1ccc(O)cc1 | 73.4% (active)
O=c1c2ccccc2c(-c2ccccc2)nn1Cc1ccccc1 | 43.8%
CC(C)OP(=O)(OC(C)C)C(Nc1ccccc1)c1cccc([N+](=O)[O-])c1 (stereo not drawn) | -8.06%
Cc1ccc(-n2ncc3c(=O)n(-c4ccc(C)c(C)c4)c(-c4ccco4)nc32)cc1 | 37.9%

SMILES | inhibition
CCOC(=O)c1ccc(S(=O)(=O)N(CCO)Cc2cc3cc(OC)c(OC)cc3[nH]c2=O)cc1 | 23.6%
COc1cc(NC(=O)Nc2ccc(C)cc2)cc([N+](=O)[O-])c1 | 71.2% (active)
Cc1noc(C)c1CSCC(=O)Nc1nc2ccc(Oc3ccccc3)cc2s1 | 80.2% (active)
O=C(Nc1ccc(Cl)cc1)/C(=C1\CCCN1)[N+](=O)[O-] | -6.93%
COc1ccc(CN(Cc2ccc(OC)cc2)C(=O)c2cccs2)cc1 | -9.17%
CCCc1cc(-c2nc(-c3ccc(C)cc3)cs2)ccn1 | 39.6%
COc1ccc(OC)c(-n2c(-c3ccn[nH]3)n[nH]c2=S)c1 | 12.3%
C/C(Cc1ccccc1)=N\NC(=O)CNC(=O)c1ccccc1Cl | -14.9%
CN1CCN(C2=NCCO2)CC1 | 2.43%
COc1ccc(-c2noc(-c3ccc(C)cc3)n2)cc1 | 20.8%
O=c1c2c3c(sc2n(CCN2CCCC2)c(=O)n1Cc1ccccc1)CCCCC3 | 44.2%
Cc1nc(-c2ccc(Cl)cc2)sc1C1(C)CC(c2ccccc2F)=NO1 (stereo not drawn) | -3.45%
Cc1cc(C)cc(NC(=O)NC2CCN(CC(=O)Nc3cccc(Cl)c3C)CC2)c1 | 14.5%
COc1ccc(CCNC2=CC(=O)CC(C)(C)C2)cc1 | 6.34%
Cc1ccc(NC(=O)Nc2ccc3oc(C)nc3c2)cc1 | -9.69%
c1ccc(-n2ncc3c(N4CCCC4)ncnc32)cc1 | -22.2%
O=c1[nH]c(CSc2ccccc2)nc2c1oc1ccccc12 | -3.37%
COC(=O)c1ccc(COc2ccc(/C=N/NC(=O)C(=O)Nc3ccc(OC)cc3)cc2OC)o1 | 17.4%
CCCCCCCCCCCCC(NC(C)=O)(C(=O)OCC)C(=O)OCC | 28.6%
CCC(=O)N1CCCc2ccccc21 | -4.19%
CCOC(=O)N1CCN(C(=O)CSc2nc(C)nc3c2c(=O)n(C)c(=O)n3C)CC1 | 28.2%
CC(C)(C)C(=O)Nc1c(Br)c(C2CC2)nn1-c1ccccc1 | 0.02%
CCCSc1nc2c(c(=O)n(C)c(=O)n2C)n1Cc1ccc(C)cc1 | 77.2% (active)
